Sampled rows, rich in hits. Any-hit rate of the full collection: about 3.1%.
pPAFAH FP inh – pPAFAH (human) enzyme inhibition; Q13093; recombinant pPAFAH, FP-rhodamine probe fluorescence polarization; inhibition, % at 3.39 µM; 330,000 tested, 1.5% active; AID 463082;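 active means inhibition above the mean inhibition across the screen plus 3 SD, cut at about 25% in these data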;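 further: inhibitors block binding of the rhodamine activity-based probe so polarization drops; 0% = enzyme with DMSO and 100% = wells lacking pPAFAH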
Target sequence (Q13093 whole entry, looked up): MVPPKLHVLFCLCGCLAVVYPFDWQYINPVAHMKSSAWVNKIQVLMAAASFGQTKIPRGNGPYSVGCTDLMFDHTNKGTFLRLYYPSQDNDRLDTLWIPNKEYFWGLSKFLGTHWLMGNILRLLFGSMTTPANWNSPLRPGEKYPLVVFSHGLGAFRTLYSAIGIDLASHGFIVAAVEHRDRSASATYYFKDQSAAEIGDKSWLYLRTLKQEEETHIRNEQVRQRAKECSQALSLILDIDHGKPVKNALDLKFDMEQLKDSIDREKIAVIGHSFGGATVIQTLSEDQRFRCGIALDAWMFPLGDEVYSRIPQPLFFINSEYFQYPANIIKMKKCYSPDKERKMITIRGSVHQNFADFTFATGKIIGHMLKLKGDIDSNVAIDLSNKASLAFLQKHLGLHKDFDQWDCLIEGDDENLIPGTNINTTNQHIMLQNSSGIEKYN
PAFAH1B2 FP inh – blocks human PAF acetylhydrolase 1b catalytic subunit 2; recombinant PAFAH1B2, FP-rhodamine activity probe, fluorescence polarization; 340,000 tested, 1.2% active; inhibition, % at 3.39 µM; P68402;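 active means inhibition above the mean of all tested compounds plus 3 SD, cut at about 24% in these data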;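 further: 0% = enzyme with DMSO and 100% = wells lacking PAFAH1B2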
PAFAH2 inh – PAFAH2 (human) inhibition; AID 492956; 340,000 tested, 0.99% active; recombinant PAFAH2, FP-rhodamine activity probe, fluorescence polarization; inhibition, % at 3.39 µM; Q99487;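 active means inhibition above the mean over all tested compounds plus 3 SD, cut at about 30% in these data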;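 further: inhibitors block probe labeling of enzyme so polarization drops; 0% = enzyme with DMSO and 100% = wells lacking PAFAH2 protein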
PAFAH1B3 FP inh – PAFAH1B3 (human) inhibition | AID 492972 | 340,000 tested, 0.28% active | Q15102 | recombinant PAFAH1B3, FP-rhodamine probe, fluorescence polarization | inhibition, % at 3.39 µM;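 active means inhibition above the screen-wide average of all tested compounds plus 3 SD, cut at about 25% in these data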;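 further: 0% = enzyme with DMSO only and 100% = wells lacking PAFAH1B3 protein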
Rin1 Abl inh – blocks binding of human Rin1 to Abl. P00519+Q13671. TR-FRET Rin1/Abl binding, biochemical. inhibition, % at 7.35 µM. 360,000 tested, 0.4% active; in the data active means inhibition above about 5%, passing the limit was not always enough
E coli Lon inh – inhibitors of E. coli Lon protease; purified E. coli Lon protease, fluorescence polarization; inhibition, % at 7.94 µM; 360,000 tested, 0.42% active; in the data active means inhibition above about 13%, passing the limit was not always enough;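 further: 0% = enzyme with probe and DMSO and 100% = no enzyme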
Starred values were filed as active, the others as inactive; . = no result given.

SMILES	pPAFAH FP inh	PAFAH1B2 FP inh	PAFAH2 inh	PAFAH1B3 FP inh	Rin1 Abl inh	E coli Lon inh
c1coc(C2Nc3cccc4cccc(c34)N2)c1	26*	.	.	.	.	.
CCN(C(=O)CSc1ncccc1C(=O)O)C1CCCCC1	-7	29*	-5	6	-3	-2
COc1ccc(C(=O)OCC(=O)Nc2ccc(OC)c(S(=O)(=O)N3CCCCC3)c2)cc1[N+](=O)[O-]	.	1	15	-1	0	12
CC1CCCN(S(=O)(=O)c2ccc(NC(=O)[C@@H]3CCCN3C(=O)c3cccs3)cc2)C1 (stereo partly specified)	30*	1	-2	11	0	-2
O=C(O)C(c1ccccc1)N1C(=O)/C(=C\c2ccc(-c3ccc(Br)cc3)o2)SC1=S (stereo unspecified)	.	5	29	5	2	-97
O=C(Cn1nnc(-c2cc(C(F)(F)F)cc(C(F)(F)F)c2)n1)NNC(=S)Nc1ccc(Cl)cc1	27*	10	3	11	-1	2
NC(=O)C1CCN(C2=C(NS(=O)(=O)c3ccccc3)C(=O)c3ccccc3C2=O)CC1	6	5	-4	4	-7	6
Nc1nc2cc(Cl)c(Br)cc2o1	.	5	3	7	4	-1
COc1ccc(C(=O)NC2CCCCCC2)cc1S(=O)(=O)Nc1ccc(Br)cc1	5	5	-4	0	0	-3
O=Cc1cccc(OC(=O)/C=C/c2ccco2)c1	30*	5	15	9	0	-5
CCOC(=O)NC(=O)/C(C#N)=C\Nc1ccc(Cl)cc1Cl	6	6	1	2	-1	1
O=C(Nc1cccc([N+](=O)[O-])c1)c1cc2ccccc2cc1O	34*	3	-4	1	-6	-6
COc1ccc(S(=O)(=O)N(C)CC(=O)NCCCn2ccnc2)cc1Cl	1	3	3	12	4	-6
O=C(O)C1Nc2c(C(F)(F)F)ccc(Cl)c2C2C=CCC12 (stereo unspecified)	15	1	5	11	1	0
O=C(O)C(Cc1ccccc1)N1C(=O)C=CC1=O (stereo unspecified)	.	.	.	.	4	-10
COc1cc(S(=O)(=O)Nc2ccc(Br)cc2)ccc1N	25*	7	-1	6	-4	-4
Cc1sc(N)nc1-c1ccc(Oc2ccccc2)cc1	7	5	7	6	-1	11
O=C(NC1CCCC1)C1CCN(C(=O)c2ccc(Cl)cc2Cl)CC1	0	8	0	3	3	3
O=C(O)c1cccc(S(=O)(=O)Nc2ccc3oc(=O)sc3c2)c1	4	27*	-4	7	-2	1
O=[N+]([O-])c1ccc(S(=O)(=O)NNC(=S)NCCc2ccccc2)cc1	7	42*	2	6	0	-15
COc1ccc(OC)c(NC(=O)COC(=O)CCC2CCCC2)c1	33*	8	15	5	2	-5
CC(=O)Nc1ccc(S(=O)(=O)NCCSCc2ccc(Cl)cc2Cl)cc1	16	39*	-8	7	3	-2
NC(=O)C1(N2CCCCC2)CCN(CC(=O)Nc2ccc(Oc3ccccc3)cc2)CC1	28*	2	6	-8	3	3
Cc1ccccc1NC(=O)COC(=O)Cc1ccsc1	27*	5	9	2	2	-1
O=C(CSc1ccc2ccccc2c1)NCCc1ccc(O)c(O)c1	27*	11	4	6	-3	6
SMILES	pPAFAH FP inh	PAFAH1B2 FP inh	PAFAH2 inh	PAFAH1B3 FP inh	Rin1 Abl inh	E coli Lon inh
CCCNC(=S)N1CCC(NC(=O)c2ccc(C)cc2)CC1	3	1	6	5	-3	-10
C[C@@H]1CN([C@@H](C)CO)C(=O)CCCn2nncc2CO[C@@H]1CN(C)C(=O)NC1CCCCC1	.	.	.	.	-1	-8
Cc1ccc(SCC(=O)NNC(=O)c2cncc(Br)c2)cc1	2	29*	-4	10	0	-6
Cn1cccc1CC(=O)NNC(=S)NC(=O)c1ccccc1Br	26*	4	0	3	-3	-1
NC(Cc1c[nH]c2ccc(OCc3ccccc3)cc12)C(=O)O (stereo unspecified)	26*	13	-1	9	2	2
O=C1/C(=C/c2ccc(O)cc2)CCc2ccc([N+](=O)[O-])cc21	2	6	8	19	-1	-16
COc1ccc(NC(=O)CSc2ccc3c4c(cccc24)C(=O)c2ccccc2-3)cc1	2	2	3	0	5	-36
CCCCCCCCOc1ccc(C2OC34CCCCC3C(C#N)(C#N)C2(C#N)C(=N)O4)cc1 (stereo unspecified)	30*	27*	34*	22	-2	27*
O=S(=O)(c1ccc(Cl)cc1)N1CCCC(C(F)(F)F)C1 (stereo unspecified)	6	30*	7	5	0	-3
O=C(CSc1nnc(SCc2cccc3ccccc23)s1)N/N=C/c1c[nH]c2ccccc12	9	26*	-12	9	1	1
Cc1ccc(C(=O)NNc2cc(N3CCCC3)nc(N3CCCC3)n2)cc1	32*	.	.	.	.	.
O=S(=O)(c1ccc(Cl)cc1)c1cc(O)ccc1O	6	26*	3	6	-2	-2
O=Cc1ccc(F)c([B-](F)(F)F)c1	.	5	-5	2	-1	0
Cc1ccc(CSc2nnc(NC(=O)C3COc4ccccc4O3)s2)cc1 (stereo unspecified)	6	31*	10	12	1	-5
CC(=O)c1ccc(N2CCN(CC(=O)N(C3CC3)C3CCS(=O)(=O)C3)CC2)c(F)c1 (stereo unspecified)	4	4	-2	12	1	-5
O=C(O)C/C(=C\c1ccc(N2CCOCC2)c([N+](=O)[O-])c1)c1nc2ccccc2s1	26*	4	12	-7	-5	2
O=[N+]([O-])c1cc2oc3c(c2c(C=NCc2ccncc2)c1O)CCCC3	.	8	37*	26*	4	-21
CC(=O)Cc1nsc(NC(=O)c2ccc(COc3ccccc3Cl)o2)n1	-4	6	0	1	4	-4
N/C(CCS(=O)(=O)c1ccc(Cl)cc1)=N\OC(=O)c1ccc(Cl)cc1	6	1	22	-1	0	-4
CCOC(=O)c1c(NC(=O)C2C3CCC(O3)C2C(=O)O)sc2c1CCCC2 (stereo unspecified)	2	2	5	4	-1	-1
COc1cc(/C=C2\CCc3c2nc2ccccc2c3C(=O)O)cc(OC)c1OC	32*	-1	18	11	2	-10
CCOc1ccc(OCCSc2nc3ccccc3c(=O)[nH]2)cc1	3	31*	3	-6	-15	-8
O=c1[nH]c(C2CCCN(S(=O)(=O)Cc3ccccc3)C2)nc2c1nnn2Cc1cccc(Cl)c1 (stereo unspecified)	28*	1	4	-2	2	-4

High-throughput results from PubChem BioAssay.
